Common to all, as to type: functional
Assay [1] has as its target Solute carrier family 2, facilitated glucose transporter member 1 (Homo sapiens) (UniProt P11166). As to the kind of experiment: ST_JUDE_LEISH: Cytotoxicity at 2uM final concentration against transgenic Leishmania Mexicana promastigotes LmGLUT1 that are glucose transport deficient and complemented with the human glucose transporter GLUT1. Activity is measured by DNA content using SYBR green in vitro.

Assay [2] deals with Hexose transporter 1 (Plasmodium falciparum) (UniProt O97467). Kind of assay: ST_JUDE_LEISH: Cytotoxicity at 2uM final concentration against transgenic Leishmania Mexicana promastigotes LmPfHT that are glucose transport deficient and complemented with the Plasmodium falciparum hexose transporter. Activity is measured by DNA content using SYBR green in vitro.
The target of assay [3] is Glucose transporter (Leishmania mexicana) (UniProt O61059). As to the kind of experiment: ST_JUDE_LEISH: Cytotoxicity at 2uM final concentration against transgenic Leishmania Mexicana promastigotes LmGT2 that are glucose transport deficient and complemented with the L. Mexicana glucose transporter 2. Activity is measured by DNA content using SYBR green in vitro.

In ChEMBL document CHEMBL3433997, “St. Jude Leishmania screening dataset” (2016) one finds inhibition data, which are given here for 35 compounds.

Chain of Solute carrier family 2, facilitated glucose transporter member 1 (Homo sapiens) (P11166 whole entry): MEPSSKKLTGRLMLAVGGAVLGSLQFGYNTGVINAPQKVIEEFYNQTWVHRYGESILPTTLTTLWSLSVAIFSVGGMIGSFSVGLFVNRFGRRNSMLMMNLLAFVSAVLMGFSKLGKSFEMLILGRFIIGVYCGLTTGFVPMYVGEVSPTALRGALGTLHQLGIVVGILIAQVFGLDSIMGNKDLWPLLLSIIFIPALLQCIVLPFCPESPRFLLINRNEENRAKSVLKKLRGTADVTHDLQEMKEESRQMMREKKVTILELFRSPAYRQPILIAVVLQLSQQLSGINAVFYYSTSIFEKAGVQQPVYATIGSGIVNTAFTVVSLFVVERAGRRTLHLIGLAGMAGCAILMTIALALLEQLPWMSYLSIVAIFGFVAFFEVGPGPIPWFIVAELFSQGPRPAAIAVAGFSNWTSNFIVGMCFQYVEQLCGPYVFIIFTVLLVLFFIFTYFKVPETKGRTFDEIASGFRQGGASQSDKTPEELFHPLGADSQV

Turning to `Cc1cc(-c2cccc3c(C(=O)N4CCc5cc6nccc(N7CCN8CCC[C@H]8C7)c6cc54)cccc23)cc(C)n1`, the figures for the inhibition in assay [1], in assay [2] and in assay [3] were 1.99%, -1.7% and 2.83%, respectively.

As for `CCOc1cc(C)ccc1C1CCN(CCN2CCC(CNC(=O)c3ccc(-c4ccc(C(F)(F)F)cc4)cc3)CC2)CC1`, the inhibition in assay [1] worked out at 0.7%; in assay [2] it was 2.7%; in assay [3], 1.5%.

Consider `N#CC(CC(=O)c1ccc(Cl)cc1)c1cccc(F)c1` (stereo not given), for which the inhibition is 1.46% in assay [1], -1.27% in assay [2] and 1.13% in assay [3].

On to `COc1ccc(COc2cc(NCCCN)nc3ccccc23)cc1`, for which the inhibition in assay [1] came out at 4.66%; in assay [2] it was 6.16%; in assay [3] it was 4.46%.

In the case of `Cc1ccc(C(NC(=O)Cc2ccccc2)c2ccc3cccnc3c2O)cc1` (stereo not given), the values for the inhibition in assay [1], in assay [2] and in assay [3] were 8.52%, 22.8% and 0.77%, respectively.

Turning to `COc1ccccc1CNC(=O)c1ccc(N2CCN(c3ccncc3)CC2)cn1`, the values for the inhibition in assay [1], in assay [2] and in assay [3] were 7.32%, 2.84% and 1.11%, respectively.

Turning to `CC(=O)Nc1nc(C(=O)Nc2ccc(-c3ccc(-c4nc5cc(F)ccc5[nH]4)cc3)cc2)cs1`, the inhibition was 2.38% in assay [1], -2.61% in assay [2] and -1.02% in assay [3].

As for `CCCCCCN1CCC(NCc2ccc(C)cc2)CC1`, the inhibition came to 12.6% in assay [1], 16% in assay [2] and 17.6% in assay [3].

For the compound `O=C(COc1cnc2ccccc2n1)Nc1ccccc1Sc1ccc(Cl)cc1`, the inhibition in assay [1] worked out at 4.91%; in assay [2] it was 3.31%; in assay [3], 3.2%.

Take `CN(CCO)Cc1cccc(-c2ccc(NC(=O)c3cccc(C#N)c3)cc2)c1`: the results for the inhibition in assay [1], in assay [2] and in assay [3] were 1.6%, 0.52% and -2.56%, respectively.

As to `CC(=O)c1cccc(NC(=O)c2ccc(Cl)c(S(=O)(=O)N3CCc4ccccc43)c2)c1`, the inhibition in assay [1] was found to be 12.1%; in assay [2] it was 11.9%; in assay [3], 12%.

As to `CC(C)(C)c1ccc(C(=O)NC2CCC(CCN3CCc4ccc(S(C)(=O)=O)cc4CC3)CC2)cc1C(F)(F)F` (stereo not given), the inhibition in assay [1] is 1.87%; in assay [2], 2.06%; in assay [3] it was 6.75%.

Take `CC(C)c1sc(N2CCN(C)CC2)nc1C(=O)Nc1ccc(F)cc1C(F)(F)F`: the values for the inhibition in assay [1], in assay [2] and in assay [3] were 5.47%, 6.04% and 2.97%, respectively.

On to `Nc1ccc2[nH]cc(C3CCN(CC4CCN(C(=O)/C=C/c5ccc(Cl)c(Cl)c5)CC4)CC3)c2n1`, for which the values for the inhibition in assay [1], in assay [2] and in assay [3] were 2.32%, 1.93% and -0.49%, respectively.

For `CN1CCN(CCCCNc2c3ccccc3nc3ccccc23)CC1`, the results for the inhibition in assay [1], in assay [2] and in assay [3] were 23%, 11.7% and 14.6%, respectively.

As to `CSC1=NC(C)(C)CC2(CC(c3cccc(C)c3)c3cc(Cl)c(O)cc3O2)N1` (stereo not given), the inhibition in assay [1] is 0.95%; in assay [2], 1%; in assay [3], 0.47%.

For the compound `COc1cc2c(cc1C=CC(=O)N1CCN(Cc3nc(O)c4c(C)c(C)sc4n3)CC1)OC(C)C2` (stereo not given), the figures for the inhibition in assay [1], in assay [2] and in assay [3] were 1.98%, 3.73% and 2.08%, respectively.

As to `COC(=O)C1=C(C)NC2=C(C(=O)CC(c3ccc(OC)c(OC)c3)C2)C1c1cccc(O)c1` (stereo not given), the inhibition in assay [1] was 3.8%; in assay [2] it was 3.84%; in assay [3], 3.82%.

Turning to `O=C(/C=C/c1ccc(F)cc1)NC1CCC(CCN2CCc3ccccc3CC2)CC1` (stereo not given), the values for the inhibition in assay [1], in assay [2] and in assay [3] were 7.03%, 5.64% and 2.76%, respectively.

`O=C(/C=C/c1ccc(C(F)(F)F)cc1)N1CCC(CCN2CCC(c3c[nH]c4ccccc34)CC2)CC1`: the inhibition in assay [1] came to 16.8%; in assay [2], 9.28%; in assay [3] it was 3.39%.

With `CSc1ccc2ccccc2c1CCNCCCCNCCc1c(SC)ccc2ccccc12`, the inhibition in assay [1] came out at 68.9%; in assay [2] it was 96.1%; in assay [3], 81.6%.

Turning to `CCOc1cc(C(=O)NCCCN2CCN(c3cccc(Cl)c3)CC2)ccc1-c1nc2cc(Cl)c(F)cc2[nH]1`, the inhibition in assay [1] is -0.54%; in assay [2], -0.11%; in assay [3] it was -0.18%.

With `CCCc1cc(Cc2cnc(N)nc2N)cc(CCC)c1OCCCCCC(=O)OCC`, the inhibition in assay [1] amounted to 4.7%; in assay [2], 2.93%; in assay [3], 2.52%.

In the case of `O=C(NC1CCN(Cc2ccccc2)CC1)c1ccc(-c2nc3cc(Cl)c(F)cc3[nH]2)cc1`, the inhibition in assay [1] came to 1.14%; in assay [2], 0.15%; in assay [3], 2.45%.

On to `CCN(CC)CCN(Cc1ccc(-c2ccc(C(F)(F)F)cc2)cc1)C(=O)Cn1c(CCc2cc(F)c(F)c(F)c2)nc(=O)c2ccccc21`, for which the values for the inhibition in assay [1], in assay [2] and in assay [3] were 9.62%, 9.17% and 8.54%, respectively.

As to `Cc1cccc2nc(-c3cccc(-c4ccc(NC(=O)C5CCCO5)cc4)c3)[nH]c12` (stereo not given), the inhibition in assay [1] was 6.93%; in assay [2], 3.31%; in assay [3] it was 2.04%.

For `CS(=O)(=O)Nc1ccc(OCCCCCCOc2ccc(NS(C)(=O)=O)cc2)cc1`, the inhibition in assay [1] was 1.48%; in assay [2] it was 3.08%; in assay [3], 2.14%.

For the compound `CN1CCCCC1CCc1cc(C(=O)Nc2ccc(-c3ccc(O)cc3)cc2)ccc1O` (stereo not given), the inhibition in assay [1] is 1.7%; in assay [2], 1.76%; in assay [3], -0.5%.

With `CCCC(C)Nc1nc(C)cc(N[C@@H](CC(C)C)C(=O)NC2CCCC2)n1` (stereo not given in full), the inhibition in assay [1] was 2.53%; in assay [2], 4.34%; in assay [3] it was 3.26%.

As to `CCCN(CCCCCCNCCc1ccc(Cl)cc1)CCc1ccc(O)c(O)c1`, the values for the inhibition in assay [1], in assay [2] and in assay [3] were -4.9%, -1.72% and -4.57%, respectively.

As for `COc1ccc(Cl)cc1N1CCN(CCCNC(=O)c2ccc(-c3nc4cc(Cl)c(F)cc4[nH]3)s2)CC1`, the inhibition in assay [1] came out at 6.45%; in assay [2] it was 5.41%; in assay [3] it was 2.06%.

For the compound `CN(C)c1nc2cc(-n3cnc4cc(-c5ccc(Cl)cc5)sc4c3=O)ccc2n1CCCN1CCCCC1`, the inhibition in assay [1] is 9.33%; in assay [2], 10.8%; in assay [3], 5.06%.

For `CC1CCCC(NCc2c(O)ccc3ccccc23)C1` (stereo not given), the values for the inhibition in assay [1], in assay [2] and in assay [3] were 3.58%, 3.22% and 3.69%, respectively.

For the compound `CN1CCN(c2cccc(NC(=O)c3ccc(-c4ccc(C#N)cc4)cc3)c2)CC1`, the figures for the inhibition in assay [1], in assay [2] and in assay [3] were 8.25%, 3.32% and 5.96%, respectively.

As to `CC(C)C[C@@H](C(=O)Nc1ccc(Cc2ccc(NC(=O)[C@H](CC(C)C)N(C)C(=O)OC(C)(C)C)cc2)cc1)N(C)C(=O)OC(C)(C)C`, the inhibition is 0.03% in assay [1], -1.12% in assay [2] and -0.46% in assay [3].
